Experimental data taken from PubChem BioAssay.
Calls of active or inactive are those of the source.

experiment: splicing luciferase reporter signal modulators, primary screen, spliceosome inhibition project, cell-based, HEK293, splice +/- reporter (AID 1101); conditions: luminescence, 24 h, higher = more signal, called active from +8 up or from −8 down;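 further: HEK293 cells carrying a splicing-competent luciferase reporter gene; test concentration not given here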

z-score, inactive:
Cc1ccccc1C(O)C1C=CC2C(=O)N(c3ccccc3)C(=O)C2N1Nc1ccc(C(C)C)cc1 (stereo unspecified) 0.26
CCS[C@H]1[C@@H](C(=O)O)[C@H](c2ccc(C)cc2)N(S(=O)(=O)c2ccc(C)cc2)[C@@H]1CC 0.269
COc1cc(NN2C(C(O)c3ccco3)C=CC3C(=O)N(c4ccccc4)C(=O)C32)cc(OC)c1OC (stereo unspecified) 0.523
CNS(=O)(=O)c1ccc(C)cc1 -1.07
O=C1N(Cc2ccccc2)c2ccccc2[C@@H]2OC(c3ccc(OCCCO)cc3)=N[C@]12CCS(=O)(=O)c1ccccc1 1.2
COc1cc2c(cc1O)C(C1CC1)N(Cc1sc3ccccc3c1Cl)CC2 (stereo unspecified) -1.57
Oc1ccc2cc[n+](Cc3sc4ccccc4c3Cl)cc2c1 -1.74
CC(C)N1C(=O)C[C@@](C(=O)NCC(F)(F)F)(c2ccc([N+](=O)[O-])cc2)[C@H]1c1ccc(CO)cc1 -0.259
COCCCNC(=O)[C@@]1(C)c2ccccc2C(=O)N(C(C)C)[C@H]1c1ccc(CO)cc1 -0.373
COCCOC(=O)N1C(=O)[C@@]2(c3cc(C#CCC(C(=O)OC)C(=O)OC)ccc31)[C@H](c1ccccc1OCCO)N1[C@H](c3ccccc3)[C@H](c3ccccc3)OC(=O)[C@H]1[C@@H]2C(=O)N1CCN(c2ncccn2)CC1 -0.397
CCOC(=O)[C@H]1C/C=C/C[C@H](C(=O)OCC)C(=O)O[C@H]2[C@@H](OC)O[C@H](CO)[C@@H](OC(=O)c3c(OC)cccc3OC)[C@@H]2OC1=O 0.837
